Measured values taken from PubChem BioAssay (NCATS).
Records with an inconclusive call do not appear. Where a call stands in place of a potency, no number is given. Calls of active or inactive are those of the source. Unless noted, the call rests on the fitted dose curve; in most records, active means well fitted curve in the direction sought with a large enough effect; inconclusive means small, poorly fitted or top-dose-only effect, or another doubt; inactive means no such curve, though single readings can be large; an effect the other way counts as inactive or inconclusive. Residues, ends and D or L forms follow the SMILES beside them. *: point of attachment. Cbz = O=C(OCc1ccccc1)*

Columns and labels:
[1] = qHTS to identify inhibitors of the type 1 interferon - major histocompatibility complex class I in skeletal muscle: primary screen against the NCATS Mechanism Interrogation Plate v5.0 (MIPE) Libary (AID 1347411); further: nearly all actives have a fitted effect of over 65% in size; further: potency means the concentration at half of the fitted maximal effect
Outline: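 Seed engineered human myoblasts (HLA-B HiBit) in medium without dexamethasone containing 4 ng/ml IFN-beta; after 1 hr add compound titrations (top 46 uM final). Incubate 24 hrs at 37 C, lyse 10 min with HiBiT reagent, read luminescence.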

[2] = biological target: Calcium and integrin-binding protein 1 (Homo sapiens) (UniProt Q99828); assay: Primary qHTS for Identification of Calcium Integrin Binding Protein 1 (CIB1) Competitor (AID 1508620);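 further: GST tagged CIB1 binding a fluorescein labelled alphaIIb integrin peptide tracer; top concentration of the series differs between compounds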
Sequence of Calcium and integrin-binding protein 1 (Homo sapiens) (Q99828 whole entry, looked up): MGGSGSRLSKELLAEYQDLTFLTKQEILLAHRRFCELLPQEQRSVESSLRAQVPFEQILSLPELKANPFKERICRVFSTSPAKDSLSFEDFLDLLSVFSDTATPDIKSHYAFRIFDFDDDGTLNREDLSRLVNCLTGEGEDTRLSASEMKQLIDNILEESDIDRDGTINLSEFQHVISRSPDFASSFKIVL
Outline: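 CIB1-GST (1 uM final) and compound incubated 15 min at room temperature before adding FITC-alphaIIb peptide tracer (100 nM final). Competition for binding read by fluorescence polarization (ex 480, em 540) after another 15 min at room temperature.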

[3] = Primary qHTS for small molecule stabilizers of the endoplasmic reticulum resident proteome: Secreted ER Calcium Modulated Protein (SERCaMP) assay (AID 1508630)
Outline: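 The SH-SY5Y reporter protocol was run at 3 concentrations up to 38.3 uM (primary) or 11 concentrations (follow-up): 16 h compound, 100 nM thapsigargin for 4 h, then extracellular luciferase luminescence.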

[4] = biological target: Cytochrome P450 2C9 (Homo sapiens) (UniProt P11712); assay: Cytochrome P450 family 2 subfamily C member 9 (CYP2C9) small molecule antagonists: luciferase biochemical (cell-free) qHTS assay (AID 1645842; active means well fitted curve in the direction sought with a large enough effect in the repeat runs; an effect the other way counts as inactive or inconclusive; further: potency means the concentration at half of the fitted maximal effect; nearly all actives have a fitted effect of over 55% in size)
Sequence of Cytochrome P450 2C9 (Homo sapiens) (P11712 whole entry, looked up): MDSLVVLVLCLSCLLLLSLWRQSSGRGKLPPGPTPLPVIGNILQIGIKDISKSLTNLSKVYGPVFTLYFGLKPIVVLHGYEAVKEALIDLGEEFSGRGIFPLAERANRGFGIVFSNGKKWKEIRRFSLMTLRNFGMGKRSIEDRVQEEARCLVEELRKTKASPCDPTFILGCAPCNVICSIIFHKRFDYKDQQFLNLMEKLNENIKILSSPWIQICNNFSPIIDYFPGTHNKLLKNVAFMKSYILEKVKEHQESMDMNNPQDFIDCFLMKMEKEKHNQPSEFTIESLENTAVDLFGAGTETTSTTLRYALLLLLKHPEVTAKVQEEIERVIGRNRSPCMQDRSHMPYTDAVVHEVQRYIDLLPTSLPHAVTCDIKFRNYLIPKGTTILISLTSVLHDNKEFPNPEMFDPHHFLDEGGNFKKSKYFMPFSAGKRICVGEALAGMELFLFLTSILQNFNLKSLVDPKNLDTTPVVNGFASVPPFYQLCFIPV
Outline: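 P450-Glo CYP2C9 system: proluciferin substrate with enzyme in mix containing 0.4% BSA, 10 min at room temperature, then NADPH regeneration solution added and incubated 1 h at 37C. Detection reagent stopped reaction; luminescence read after 20 min as RLU.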

[5] = Primary qHTS for inhibitors of nuclear receptor binding SET domain protein 2 (NSD2) in an RCH-ACV wild type WT cells (2C) (AID 1645877); further: nearly all actives have a fitted effect of over 70% in size; further: potency means the concentration at half of the fitted maximal effect
[6] = Primary qHTS for inhibitors of nuclear receptor binding SET domain protein 2 (NSD2) in an isogenic RCH-ACV NSD2 p.E1099K mutant (9B) (AID 1645876); further: nearly all actives have a fitted effect of over 70% in size; further: potency means the concentration at half of the fitted maximal effect

SMILES | Potency [1] | Potency [2] | outcome [3] | Potency [4] | Potency [5] | Potency [6]
Cc1cncc2cccc(S(=O)(=O)N3CCCN(C(=O)CN)C[C@@H]3C)c12 | inactive | inactive | inactive | 19 µM (active) | 1.45 µM (active) | –
CC[C@@]1([C@@H]2O[C@@H]([C@H]3O[C@@](O)(CO)[C@H](C)C[C@H]3C)C[C@H]2C)CC[C@H]([C@]2(C)CC[C@]3(C[C@H](O)[C@@H](C)[C@@H]([C@@H](C)[C@@H](OC)[C@H](C)C(=O)O)O3)O2)O1 | inactive | inactive | inactive | – | – | 0.162 µM (active)
C=C(C)[C@@H]1CC[C@]2(C(=O)O)CC[C@]3(C)[C@H](CC[C@@H]4[C@@]5(C)CC[C@H](O)C(C)(C)[C@@H]5CC[C@]43C)[C@@H]12 | inactive | inactive | inactive | – | inactive | inactive
CC(C)NC[C@@H](C(=O)N1CCN(c2ncnc3c2[C@H](C)C[C@H]3O)CC1)c1ccc(Cl)cc1 | inactive | inactive | inactive | – | 2.63 µM (active) | 1.66 µM (active)
O=C1NCCc2[nH]c(-c3ccncc3)cc21 | 2.08 µM (active) | inactive | inactive | – | 1.32 µM (active) | 2.35 µM (active)
CC(C)C[C@@H](C=O)NC(=O)[C@H](CC(C)C)NC(=O)[C@H](CC(C)C)NC(=O)OCc1ccccc1 (Cbz-Leu-Leu-Leu-aldehyde) | 2.08 µM (active) | inactive | inactive | – | 0.934 µM (active) | 1.05 µM (active)
CCCCOc1ccc(C(=O)Nc2ccc(F)cc2F)cc1 | inactive | inactive | inactive | 7.56 µM (active) | inactive | inactive
